Assay outcomes deposited in PubChem by several laboratories.
A selection: hits, their analogues and other compounds. The true share with any hit is near 5.2%.
esBAF inh: SWI/SNF esBAF complex inhibition. AID 602393. mouse ES cells, Bmi1-luciferase knock-in reporter, 24 h; 100% = twice the neutral-well signal. reporter increase, % at 12.5 µM. 2% of 350,000 active; in the data active means activation above about 40%;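 further: 0% = median of the plate's neutral control wells and 100% = double that signal; a rise in the Bmi1 reporter signal indicates esBAF inhibition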
SKN-1 inh: inhibitors of C. elegans SKN-1. C. elegans VP596 Pgst-4::GFP/RFP ratio, acrylamide-induced, 24 h. inhibition, % at 21.8 µM. 0.49% of 360,000 active. AID 624304;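 active means interference check ratio from 0.5 to 1.5 plus GFP to RFP signal ratio inhibition reaching or exceeding a fixed threshold, cut at about 30% in these data, passing the limit was not always enough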
NadD inh: blocks S. aureus nicotinate mononucleotide adenylyltransferase. purified NadD enzyme, colorimetric absorbance read-out. inhibition, % at 20 µM. 0.78% of 360,000 active; in the data active means inhibition above about 26%
SMARCA2 activ: activators of SMARCA2 function. activation, % at 9.1 µM. MG213 cells, MMTV-luciferase reporter, dexamethasone, overnight. 1% of 370,000 active. AID 652017; in the data active means activation above about 7.8%;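 further: 0% = vehicle wells and 100% = reference activator wells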
Vif imaging: blocks HIV Vif function; HEK293T cells, Vif self-association by quenched fluorescence, imaging, 24 h; inhibition, % at 7.49 µM; 0.35% of 340,000 active; AID 602346; in the data active means inhibition above about 50%, passing the limit was not always enough
NR3A LBD binder: modulators (binders) of human NR3A ligand-binding domain. 2.5% of 340,000 active. AID 1259313. Tm shift relative to glycine control, % at 25 µM. NR3A LBD differential scanning fluorimetry, Tm shift; 0% = protein alone, 100% = glycine-bound protein;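 active means melting temperature shift of at least 10% of the positive control shift, at one fixed dose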
NadD conf: confirmation of Staphylococcus aureus NadD inhibitors | 13% of 2,000 active | AID 624309 | inhibition, % at 20 µM | purified S. aureus NadD, colorimetric enzyme assay | shares compounds with NadD inh; in the data active means inhibition mostly above about 42%, no sharp cut-off; inactive means mostly below about 42%
The depositor's hits bear a star; ? = inconclusive; nt = not tested or not shown.

SMILES | esBAF inh | SKN-1 inh | NadD inh | SMARCA2 activ | Vif imaging | NR3A LBD binder | NadD conf
CC(C)C[C@H]1CN([C@@H](Cc2ccccc2)CN2CCC[C@H]2CN2C(=O)C(=O)NC[C@@H]2Cc2ccc(O)cc2)C(=O)C(=O)N1CC1CCCCC1 | nt | 4.1 | 31.0* | -1.9 | nt | nt | 40.1
CCOc1ccc(N2C(=O)/C(=C\c3ccc(O)c(OC)c3)S(=O)(=O)C2c2cccc([N+](=O)[O-])c2)cc1 (centres undefined) | -5.7 | 8.2 | 43.1* | -0.7 | 28.8 | 10.1* | 61.9*
C[C@@H](NC(=O)C[C@@H]1C=C[C@H](NC(=O)Nc2ccc3c(c2)OCO3)[C@H](CO)O1)c1ccccc1 | -3.2 | nt | nt | nt | nt | nt | nt
C[C@H]1CN([C@@H](C)CO)C(=O)Cc2cc(NC(=O)Cc3ccccc3)ccc2O[C@@H]1CN(C)C(=O)Nc1ccc(F)cc1 | -1.0 | nt | nt | nt | nt | nt | nt
O=C1NC[C@H](Cc2ccccc2)N(C[C@@H]2CCCN2C[C@H](Cc2ccc(O)cc2)N2C[C@H](Cc3ccccc3)N(CC3CCCCCC3)C(=O)C2=O)C1=O | nt | 37.1* | 39.2* | -1.9 | nt | nt | 47.9*
CC(C)(C)c1ccc(C(=O)N/N=C/c2ccccn2)cc1 | 25.7 | 14.6 | -10.0 | 5.4 | -3.2 | 0.0 | nt
Cc1cc(-c2csc(NC(=O)c3ccc(C#N)cc3)n2)c(C)n1Cc1ccco1 | nt | 10.3 | 33.8* | -2.0 | 1.2 | 4.2 | 24.5
O=C1[C@H]2[C@@H](c3ccc(Cl)cc3)N3C(=O)N(c4cccc(Br)c4)C(=O)[C@@]3(Cc3ccc(Cl)cc3)[C@H]2C(=O)N1C1CCCCC1 | -1.4 | 9.3 | 31.9* | 0.2 | 2.1 | -2.6 | -0.8
COc1cccc(NC(=O)N2C[C@@H](O)COC[C@H]3O[C@H](CC(=O)NC4Cc5ccccc5C4)CC[C@@H]32)c1 | -4.6 | nt | nt | nt | nt | nt | nt
Cc1cc(C)c2nc(NNC(=O)c3ccc(S(=O)(=O)N4CCc5ccccc5C4)cc3)sc2c1 | -24.5 | 0.5 | 60.4* | -1.6 | -5.1 | 5.1 | 61.2*
CSc1ccccc1NC(=S)Nc1cccc(C(F)(F)F)c1 | 5.7 | 13.5 | -2.5 | -1.9 | -1.5 | -4.2 | nt
CS(=O)(=O)Nc1ccc2c(c1)[C@@H]1C[C@@H](CC(=O)NCc3ccncc3)O[C@@H](CO)[C@@H]1O2 | 0.7 | nt | nt | nt | nt | nt | nt
COc1ccc(-c2csc(Nc3cccc(C)n3)n2)cc1 | 26.7 | 29.8 | -0.3 | 5.9 | -14.1 | -2.4 | nt
Cc1ccc(C)c(Cn2nnc3c(=O)[nH]c(C4CCN(S(=O)(=O)c5ccc(S(=O)(=O)N(C)C)cc5)CC4)nc32)c1 | -0.2 | 24.0 | 46.3* | -3.5 | -12.6 | 4.2 | 8.8
CN(C)S(=O)(=O)c1cccc(C(=O)Nc2ccccc2[N+](=O)[O-])c1 | nt | 3.3 | -6.6 | -1.1 | 11.1 | -2.7 | nt
O=C(Nc1nc2ccc(F)cc2s1)C1CCN(S(=O)(=O)c2cc([N+](=O)[O-])ccc2Cl)CC1 | nt | -0.9 | 35.5* | -4.3 | -14.8 | 7.6 | 12.5
Cc1ccc(-c2cc(C(F)F)n3ncc(C(=O)Nc4ccc(S(=O)(=O)Nc5ccccc5C)cc4)c3n2)cc1 | -2.8 | -14.8 | 36.2* | 0.8 | -0.7 | 0.1 | 0.8
CCOC(=O)c1c(OCC)[nH]c2ccc(O)cc12 | nt | -2.6 | -0.2 | -4.5 | nt | -14.6 | nt
O=C1[C@H]2[C@@H](c3ccc(F)cc3)N3C(=O)N(c4cccc(Br)c4)C(=O)[C@@]3(Cc3ccc(Cl)cc3)[C@H]2C(=O)N1C1CCCCC1 | -4.5 | -1.2 | 30.6* | 4.5 | -0.6 | 9.6 | 13.2
CC(C)C[C@@H](CNC(=O)OC(C)(C)C)NC(=O)c1nc[nH]c1C(=O)N[C@@H](CC(C)C)C(=O)CNC[C@H](CC(C)C)NC(=O)c1nc[nH]c1C(=O)N[C@@H](Cc1c[nH]c2ccccc12)C(=O)OC(C)(C)C | 11.5 | 20.5 | 30.2* | 2.0 | 1.5 | -0.7 | 5.3
CN1[C@H](C(=O)NC2CCCCC2)[C@@H](CO)[C@@H]2Cn3c(ccc(-c4cccc(F)c4)c3=O)[C@@H]21 | -2.9 | nt | nt | nt | nt | nt | nt
CCCN1CCN(C(=O)c2cc(COc3ccc(F)c(F)c3)on2)CC1 | ? | 11.7 | -4.9 | 1.9 | -9.1 | 0.0 | nt
Cc1ccc(NS(=O)(=O)c2cc(NC(=O)c3ccc4c(c3)NC(=O)CS4)ccc2C)c(C)c1 | nt | 7.9 | 34.0* | -5.3 | -29.4 | 21.6* | 24.5
O=C(c1cccc(S(=O)(=O)N2CCN(c3ccc(F)cc3)CC2)c1)N1CCN(c2ccccc2O)CC1 | -0.5 | 5.3 | 38.1* | -0.3 | -3.0 | 1.5 | 8.8
C[C@H](NC(=O)[C@H]1[C@H](CO)[C@H]2Cn3c(cccc3=O)[C@H]2N1S(C)(=O)=O)c1ccccc1 | 2.0 | nt | nt | nt | nt | nt | nt
SMILES | esBAF inh | SKN-1 inh | NadD inh | SMARCA2 activ | Vif imaging | NR3A LBD binder | NadD conf
CCCOc1ccc(C(=O)NNC(=S)NC(=O)c2cc(-c3ccc(Cl)cc3)nc3ccccc23)cc1 | 7.0 | -7.1 | 78.8* | -3.0 | 31.7 | 13.6* | 13.7
Cc1cc(C)nc(NC(=NCCc2c[nH]c3ccccc23)NC(=O)Nc2cccc([N+](=O)[O-])c2)n1 | nt | 4.0 | 49.2* | 0.1 | -5.3 | -12.2 | 7.9
Cc1cccc(Nc2nnc(SC/C(O)=C(\C#N)c3nc4ccccc4[nH]3)s2)c1 | nt | -0.2 | 32.0* | 1.2 | -0.6 | 10.4* | 37.5
CO[C@H]1CN(C)C(=O)c2cc(NC(=O)Nc3c(C)noc3C)ccc2OC[C@H](C)N(C)C[C@@H]1C | -1.7 | nt | nt | nt | nt | nt | nt
O=C(Nc1nnc(SCc2ccc(F)cc2)s1)C1Cc2ccccc2CN1C(=O)c1ccco1 (centres undefined) | -2.2 | 7.3 | 60.3* | 1.2 | 25.1 | -4.2 | 52.1*
S=c1[nH]nc(-c2ccncc2)n1/N=C/c1cn(-c2ccccc2)nc1-c1ccc(Cl)cc1 | nt | -5.9 | 45.3* | -2.0 | 1.0 | 0.5 | 5.2
CNC(=O)C[C@@H]1CC[C@@H]2[C@H](COc3ccc(NC(=O)c4ccccc4OC)cc3C(=O)N2C)O1 | -2.7 | nt | nt | nt | nt | nt | nt
CC(NCC(O)COc1ccc2ccccc2c1)c1ccccc1 (centres undefined) | 1.2 | 2.8 | -2.9 | -2.5 | -15.8 | -1.8 | nt
O=[N+]([O-])c1cc(S(=O)(=O)Nc2ccc(Cl)cc2)ccc1N/N=C/c1ccncc1 | 33.6 | -1.0 | 47.0* | -1.8 | 67.4* | 12.4* | 24.5
COc1ccc(N/C=C2\C(=O)CCc3c2oc2cc(Cl)c(O)c(Cl)c32)cc1 | -2.2 | 4.2 | 44.5* | -1.5 | -3.8 | 3.0 | -1.6
COc1ccc(C2CC(c3ccccc3F)=NN2c2ccc(S(N)(=O)=O)cc2)cc1 (centres undefined) | -3.2 | -0.6 | 5.1 | -1.1 | 11.1 | 3.0 | nt
CCOC(=O)c1c(-c2ccc(C)o2)csc1NC(=S)NC(=O)c1ccccc1Br | -1.7 | 4.4 | -3.0 | 1.9 | 1.6 | 2.6 | nt
O=C(NC(=S)Nc1cccc(S(=O)(=O)NC2=NCCC2)c1)c1cc(-c2ccco2)nc2ccccc12 | -4.8 | -3.2 | 41.4* | 2.6 | 16.6 | -0.2 | 51.5*
Cc1ccc(S(=O)(=O)N(C)C[C@H]2Oc3c(NC(=O)c4cc(C)nn4C)cccc3C(=O)N([C@@H](C)CO)C[C@@H]2C)cc1 | -0.7 | nt | nt | nt | nt | nt | nt
